From the supplement of paper PMC6992640

Key:
HCI01 = cells of a triple-negative basal-like breast cancer xenograft; experiment: cell viability of combination (% of vehicle); higher = less cytotoxic; settings: 1 µM; 72 h; partner dose: 10 nM
Experimental: (§1)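 PDX cells were treated for 72 h with each drug at 1 µM plus afatinib (10 nM; 1 µM for WHIM30). Luciferase viability is expressed as percent of vehicle.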

WHIM2 = cells of a triple-negative basal-like breast cancer xenograft; experiment: as above; settings: 1 µM; 72 h; partner dose: 10 nM
Experimental: as §1

Structure (SMILES)	cell viability of combination (HCI01)	cell viability of combination (WHIM2)
CN1CCC(COc2cnc(-c3cccc(Cn4nc(-c5cccc(C#N)c5)ccc4=O)c3)nc2)CC1 + CN(C)C/C=C/C(=O)Nc1cc2c(Nc3ccc(F)c(Cl)c3)ncnc2cc1O[C@H]1CCOC1 [Afatinib]	39.9	51
CC(C)(C)NC(=O)C1CC2CCCCC2CN1CC(O)C(Cc1ccccc1)NC(=O)C(CC(N)=O)NC(=O)c1ccc2ccccc2n1.CS(=O)(=O)O (centres undefined) [Saquinavir mesylate] + CN(C)C/C=C/C(=O)Nc1cc2c(Nc3ccc(F)c(Cl)c3)ncnc2cc1O[C@H]1CCOC1 [Afatinib]	48.2	47.9
COC(=O)NC(C(=O)N1CCCC1c1ncc(-c2ccc(-c3ccc(-c4cnc(C5CCCN5C(=O)C(NC(=O)OC)C(C)C)[nH]4)cc3)cc2)[nH]1)C(C)C (centres undefined) + CN(C)C/C=C/C(=O)Nc1cc2c(Nc3ccc(F)c(Cl)c3)ncnc2cc1O[C@H]1CCOC1 [Afatinib]	48.3	46.3
Nc1c(CC(=O)[O-])cccc1C(=O)c1ccccc1.O.[Na+] [Amfenac Sodium Monohydrate] + CN(C)C/C=C/C(=O)Nc1cc2c(Nc3ccc(F)c(Cl)c3)ncnc2cc1O[C@H]1CCOC1 [Afatinib]	54.7	47.6
CC1CC(=O)NN=C1c1ccc(NN=C(C#N)C#N)cc1 (centres undefined) [Levosimendan] + CN(C)C/C=C/C(=O)Nc1cc2c(Nc3ccc(F)c(Cl)c3)ncnc2cc1O[C@H]1CCOC1 [Afatinib]	52.7	51.2
COc1cccc2c1C(=O)c1c(O)c3c(c(O)c1C2=O)CC(O)(C(=O)CO)CC3OC1CC(N)C(O)C(C)O1.Cl (centres undefined) [Doxorubicin (Adriamycin) HCl] + CN(C)C/C=C/C(=O)Nc1cc2c(Nc3ccc(F)c(Cl)c3)ncnc2cc1O[C@H]1CCOC1 [Afatinib]	49.5	13.6
Cl.Cl.Fc1ccc(C(c2ccc(F)cc2)N2CCN(CC=Cc3ccccc3)CC2)cc1 [Flunarizine 2HCl] + CN(C)C/C=C/C(=O)Nc1cc2c(Nc3ccc(F)c(Cl)c3)ncnc2cc1O[C@H]1CCOC1 [Afatinib]	63.3	50.6
CN(C(=O)CN(CCO)CC(=O)N(C)C(C)(C)Cc1ccccc1)C(C)(C)Cc1ccccc1 [Oxethazaine] + CN(C)C/C=C/C(=O)Nc1cc2c(Nc3ccc(F)c(Cl)c3)ncnc2cc1O[C@H]1CCOC1 [Afatinib]	49.1	41.4
Cc1cccc(CN2CCN(C(c3ccccc3)c3ccc(Cl)cc3)CC2)c1.Cl.Cl (centres undefined) [Meclizine 2HCl] + CN(C)C/C=C/C(=O)Nc1cc2c(Nc3ccc(F)c(Cl)c3)ncnc2cc1O[C@H]1CCOC1 [Afatinib]	65.4	53.1
COc1cc2c(Nc3ccc(Br)cc3F)ncnc2cc1OCC1CCN(C)CC1 [Vandetanib (ZD6474)] + CN(C)C/C=C/C(=O)Nc1cc2c(Nc3ccc(F)c(Cl)c3)ncnc2cc1O[C@H]1CCOC1 [Afatinib]	47.3	24.4
O=C(O)CO.[NH2-].[NH2-].[Pt+2] [Nedaplatin] + CN(C)C/C=C/C(=O)Nc1cc2c(Nc3ccc(F)c(Cl)c3)ncnc2cc1O[C@H]1CCOC1 [Afatinib]	49.9	48.5
Br.Cc1ccc(Sc2ccccc2N2CCNCC2)c(C)c1 + CN(C)C/C=C/C(=O)Nc1cc2c(Nc3ccc(F)c(Cl)c3)ncnc2cc1O[C@H]1CCOC1 [Afatinib]	49.7	46.7
